Measurements reported in PubChem BioAssay (NCI).
Several values for one entry are separate records, joined by “and”; a condition that tells them apart may be missing. Identical values can stand only once. Compounds without any hit were thinned out: in the full panel of roughly 79,000, 15% have a hit. Activity calls are given as the source filed them. Cut-off read from the data, not from the text of the source: active = growth inhibition above about 70%; inactive = the rest.

Legend:
[1] = NCI Yeast Anticancer Drug Screen. Data for the rad50 strain (AID 155);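 note: 0% = growth of vehicle-only cultures of the same strain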; conditions: S. cerevisiae rad50 strain growth inhibition; at 50.0 µM; hits give high values
How it was run: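 DNA repair mutant yeast, compound exposure, growth read-out; inhibition is taken relative to vehicle.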

[2] = NCI Yeast Anticancer Drug Screen. Data for the mec2-1 strain (AID 157); conditions: S. cerevisiae mec2-1 strain, at 50.0 µM, hits give high values
How it was run: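 Using mec2-1 yeast: add compound, measure growth, express inhibition versus vehicle-treated cultures.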

[3] = NCI Yeast Anticancer Drug Screen. Data for the sgs1 mgt1 strain (AID 161);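 note: 0% = growth of cultures given vehicle only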; conditions: S. cerevisiae sgs1 mgt1 strain, at 50.0 µM, hits give high values
How it was run: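 Compounds are added to genetically altered yeast, and growth is compared with cultures given vehicle alone to give percent inhibition.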

[4] = NCI Yeast Anticancer Drug Screen. Data for the cln2 rad14 strain (AID 165);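 note: 0% = growth equal to vehicle treated cultures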; conditions: S. cerevisiae cln2 rad14 strain, at 50.0 µM, hits give high values
How it was run: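 Yeast strain cln2 rad14, bearing defects in cell cycle control and DNA repair, serves as the test system; values reflect growth inhibition compared with vehicle.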

[5] = NCI Yeast Anticancer Drug Screen. Data for the bub3 strain (AID 167); conditions: S. cerevisiae bub3 mutant strain, at 50.0 µM, hits give high values
How it was run: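 In this screen, a yeast mutant lacking normal mitotic checkpoint function is challenged with compound. Relative growth versus vehicle gives the inhibition value.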

[6] = NCI Yeast Anticancer Drug Screen. Data for the mlh1 rad18 strain (AID 175); conditions: S. cerevisiae mlh1 rad18 strain growth inhibition; at 50.0 µM; hits give high values
How it was run: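 Steps: expose repair-defective yeast to compound; measure growth; express inhibition against vehicle-treated controls.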

Measured: growth inhibition

CN(C)N=Nc1ccc(C(=O)O)cc1
inactive: [1] 27.6% and 12.6% | [2] 22.1% and -1.3% | [3] 28.6% and 20.9% | [4] -0.05% and -0.65% | [5] 16.9% and -21.1% | [6] 26.6% and 7.65%

CC(CCC(C)C(=O)O)C(=O)O (stereo not drawn)
inactive: [1] -10.1% and 40.4% | [2] -12.8% and 9.8% | [3] -2.05% and 15.4% | [4] 12.2% and 13% | [5] -15.1% and 22.6% | [6] -0.25% and 27.9%

NCC(O)c1ccc(O)c(O)c1 (stereo not drawn)
inactive: [1] 38.8% and 19.4% | [2] 39.9% and -5.9% | [3] 30.9% and -7.2% | [4] 19% and -32.3% | [5] 28.5% and 13.4% | [6] 44.6% and 14.8%

O=c1[nH]c(=O)n(C2OC(CO)C(O)C2O)c2ncncc12 (stereo not drawn)
inactive: [1] 3.15% and 12.4% | [2] 5.7% and 4.75% | [3] 31.2% and -0.75% | [4] 4.9% and 8.8% | [5] 16.4% and -30.4% | [6] -39.8% and -25.5%

CC(C)(CO)C(O)C(=O)NCCS(=O)(=O)O (stereo not drawn)
inactive: [1] -6.8% and -16.3% | [2] -4.35% and -1.8% | [3] 15.2% and 3.4% | [4] -14% and -11.9% | [5] 9.05% and 21.9% | [6] -3.1% and -27.3%

Cn1c(=O)c2[nH]cnc2n(C)c1=O
inactive: [1] 4.5% and 10.1% | [2] -16.1% and 2.3% | [3] -35.5% and -20.8% | [4] -23.8% and -9.25% | [5] -3.95% and -2.2% | [6] 19.1% and 2.8%

O=[N+]([O-])c1ccc(S(=O)(=O)Cl)cc1
inactive: [1] 53.2% and 20.5% | [2] -3.75% and 6.75% | [3] 30.9% and 44.5% | [4] 35.8% and 23.1% | [5] 28.1% and 6.15% | [6] 52% and 52.5%

O=C(CCl)OCCC1CCCCC1
inactive: [1] 9.3% and -7.6% | [2] -16.7% and -17.1% | [3] 5.15% and -10.8% | [4] -8.7% and -29.4% | [5] 5.6% and 6.1% | [6] 1.4% and -16.4%
